An excerpt weighted towards active compounds, which were near 27% of everything screened.
CYP2C19 act: human CYP2C19 activators, primary screen, biochemical, luminescence; 96,000 tested, under 10 active; activation factor at 5 µM; recombinant CYP2C19, luciferin-H EGE luminescence; stronger effect = higher value; 0 = fully inhibited enzyme, 1 = untreated enzyme; Cytochrome P450 2C19 (Homo sapiens), P33261;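 active = activation factor of at least 2 at 5 µM in the primary screen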;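 note: 0 = wells with 2.5 mM tranylcypromine and 1 = vehicle-only wells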
CYP2C9 act: human CYP2C9 activators, primary screen, biochemical, luminescence. Cytochrome P450 2C9 (Homo sapiens), P11712. activation factor at 5 µM. AID 1024, 2008. recombinant CYP2C9, luciferin-H conversion; stronger effect = higher value; factor 1 = untreated enzyme, 0 = blocked. 96,000 compounds, 1.4% hits;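 active = activation factor of 2 or more for CYP2C9 at a 5 µM dose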;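 note: 0 = sulfaphenazole-blocked wells and 1 = vehicle-only wells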
CYP2C19 inhib: blockers of cytochrome P450 2C19 activity – biochemical, luminescence, ADME assay, primary screen; CYP2C19 Supersomes, luciferin-H EGE luminescence, 30 min; inhibition, % at 5 µM; P33261; 96,000 compounds, 21% hits;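 active = CYP2C19 inhibition above a set limit at 5 µM in the primary screen, cut at about 50% in these data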;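 note: plate controls were negative control wells for no effect and 2.5 mM tranylcypromine positive control for full effect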
Cav32 inh: Cav3.2 calcium influx blockers – cell-based, Fluo-4 calcium fluorescence, FDSS, MLSMR library, primary screen. 100,000 compounds, 4% hits. B-score at 10 µM. Voltage-dependent T-type calcium channel subunit alpha-1H (Homo sapiens), O95180. Cav3.2-expressing cells; stronger effect = lower value;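 active = single-dose well whose peak fluorescence ratio is a statistical outlier from its plate by either plate-standardised score or position-corrected B-score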
CYP2C9 inh: blockers of cytochrome P450 2C9 activity – biochemical, luminescence, ADME assay, primary screen. P11712. CYP2C9 Supersomes, luciferin-H conversion. inhibition, % at 5 µM. 96,000 compounds, 20% hits. AID 777, 2007;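 active = blocking of liver enzyme CYP2C9 beyond about 50% at 5 µM, limit read from the data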
An asterisk follows results filed as active.

`Cc1cc(C)nc(-n2nc(C)cc2NC(=O)CN2CCc3ccccc3C2)n1` gave CYP2C19 act 0.1, CYP2C9 act 0.1, CYP2C19 inhib 86.3*, Cav32 inh -1.73 and CYP2C9 inh 88.7*.
For Cc1ccc(S(=O)(=O)N2CCSC2)cc1C the results were CYP2C19 act 0.9, CYP2C9 act 2.3*, CYP2C19 inhib 7.2, Cav32 inh 0.487 and CYP2C9 inh -130.6.
For CCNC(=O)NC(=O)C(C)Sc1ccc2c(c1)OCCO2 (stereo not given) the results were CYP2C19 act 0.5, CYP2C9 act 1, CYP2C19 inhib 52.8*, Cav32 inh 0.157 and CYP2C9 inh -2.4.
`Cc1ccc(Cl)cc1NC(=O)N[C@@H](C)C(=O)O` gave CYP2C19 act 1.2, CYP2C9 act 1.2, CYP2C19 inhib -18.1, Cav32 inh -0.747 and CYP2C9 inh -15.6.
Cc1ccc(-c2nnc(SCC(=O)N3CCCC3)o2)cc1C was read as CYP2C19 act 0.5, CYP2C9 act 1.7, CYP2C19 inhib 52.6* and CYP2C9 inh -71.4.
Screening O=S(=O)(Nc1ccc(C(F)(F)F)cc1)c1cnc[nH]1 returned CYP2C19 act 0, CYP2C9 act 0, CYP2C19 inhib 98.8*, Cav32 inh -0.817 and CYP2C9 inh 99.5*.
For Cc1cccc(C(=O)NCC2CCCO2)c1 (stereo not given) the results were Cav32 inh -0.338.
`COC(C[C@@H]1O[C@@H]1C(=O)COCc1ccccc1)OC` gave Cav32 inh 0.443.
`N#Cc1c(N)nc2c3c(sc(=N)c2c1N)NC(=O)CC3c1c(F)cccc1Cl` (stereo not given) gave CYP2C19 act 1.1, CYP2C9 act 1, CYP2C19 inhib -14.1, Cav32 inh 0.872 and CYP2C9 inh -4.2.
`CCCCOC(=O)CSc1nnc(-c2cc(OC)c(OC)c(OC)c2)o1` gave CYP2C19 act 0.9, CYP2C9 act 0.8, CYP2C19 inhib 13.4 and CYP2C9 inh 20.4.
For Cc1ccnc(NC(=O)Nc2ccc(F)cc2)c1 the results were CYP2C19 act 0.8, CYP2C9 act 0.7, CYP2C19 inhib 18.1, Cav32 inh 0.608 and CYP2C9 inh 26.9.
`Cc1ccccc1OCC(=O)NCC1CCCO1` (stereo not given) gave CYP2C19 act 0.5, CYP2C9 act 1, CYP2C19 inhib 45.2, Cav32 inh 0.401 and CYP2C9 inh 0.6.
Screening O=C(O)CSc1ncnc2c1oc1ccccc12 returned CYP2C19 act 1, CYP2C9 act 0.9, CYP2C19 inhib 0.7, Cav32 inh 0.902 and CYP2C9 inh 6.1.
COC(=O)C(C)Sc1snnc1-c1ccccc1 (stereo not given) was read as CYP2C19 act 0.1, CYP2C9 act 0.4, CYP2C19 inhib 91.8*, Cav32 inh -0.242 and CYP2C9 inh 63.9*.
Cc1ccc(C(C)C)c(OCC(O)CN2CCN(CCO)CC2)c1 (stereo not given) was read as Cav32 inh -0.954.
For O=C(NC(c1ccccc1)c1c(O)ccc2ccccc12)c1ccccc1Cl (stereo not given) the results were CYP2C19 act 0.2, CYP2C9 act 0.1, CYP2C19 inhib 75.8*, Cav32 inh 0.334 and CYP2C9 inh 93.1*.
Screening CCNC(=S)NNC(=O)c1cccc(Br)c1 returned CYP2C19 act 0.8, CYP2C9 act 1, CYP2C19 inhib 18.2, Cav32 inh -0.0358 and CYP2C9 inh 1.2.
Screening O=C(C1=C[C@H](c2csc3ccccc23)C[C@H](OCCCCO)O1)N1CCN(Cc2ccc3c(c2)OCO3)CC1 returned Cav32 inh -1.88.
For COc1ccc(N2CCN(c3oc(COc4ccc(Cl)cc4)nc3C#N)CC2)cc1 the results were CYP2C19 act 0.6, CYP2C9 act 0.5, CYP2C19 inhib 35.1, Cav32 inh -6.14* and CYP2C9 inh 50.1*.
Screening CC1CCCC(C)N1NC(=O)c1ccc(Cl)c(S(N)(=O)=O)c1 (stereo not given) returned CYP2C19 act 1.3, CYP2C9 act 1, CYP2C19 inhib -25.0, Cav32 inh -0.306 and CYP2C9 inh -3.5.
`CCN(CC)S(=O)(=O)c1cccc(C(=O)Nc2cc(C)cc(C)c2)c1` gave CYP2C19 act 0.6, CYP2C9 act 0.6, CYP2C19 inhib 40.8, Cav32 inh -3.43* and CYP2C9 inh 39.5.
Screening Cn1c(CNc2cccc(Cl)c2)nnc1SCC(=O)OC1CCCCC1 returned CYP2C19 act 0.2, CYP2C9 act 0.2, CYP2C19 inhib 78.9*, Cav32 inh -8.54* and CYP2C9 inh 81.3*.
CCOP(=O)(OCC)C(NCc1ccccc1)c1ccc(Br)cc1 (stereo not given) was read as CYP2C19 act 0.5, CYP2C9 act 0.9, CYP2C19 inhib 54.2*, Cav32 inh -3.34 and CYP2C9 inh 13.8.
`Cc1cc(CNC(=O)C2(C(F)(F)F)C/C(=C\Cc3ccccc3)CCCO2)nn1C` (stereo not given) gave Cav32 inh 0.468.
O=C(c1ccco1)N1CCN(c2ncnc3sc4c(c23)CCC4)CC1 was read as CYP2C19 act 0.3, CYP2C9 act 0.1, CYP2C19 inhib 72.2*, Cav32 inh 2.1 and CYP2C9 inh 86.3*.
Screening CN(Cc1cc2ccccc2[nH]c1=O)S(=O)(=O)c1ccccc1 returned CYP2C19 act 0.2, CYP2C9 act 0.5, CYP2C19 inhib 78.7* and CYP2C9 inh 45.1.
C/C=C/C=C\C(=O)Nc1cccc(C2=NOC3(C2)C[C@@H](C(N)=O)N(C(=O)c2cc([N+](=O)[O-])cc([N+](=O)[O-])c2C)C3)c1 (stereo not given in full) was read as Cav32 inh 0.631.
For OC(COc1ccc2c(c1)CCC2)CN1CCN(c2ccccc2F)CC1 (stereo not given) the results were CYP2C19 act 0.5, CYP2C9 act 1, CYP2C19 inhib 51.4*, Cav32 inh -2.92 and CYP2C9 inh -2.4.
Screening COc1cccc(-c2csc(NC(C)=O)n2)c1 returned CYP2C19 act 0.7, CYP2C9 act 0.8, CYP2C19 inhib 27.1, Cav32 inh -0.208 and CYP2C9 inh 23.5.
For COc1ccc(C(=O)NC(=S)NC(C)C)cc1Br the results were CYP2C19 act 0.4, CYP2C9 act 0.8, CYP2C19 inhib 59.6*, Cav32 inh 0.00583 and CYP2C9 inh 18.5.
Screening CSCCC(CO)NC(=O)OCc1ccccc1 (stereo not given) returned CYP2C19 act 0.6, CYP2C9 act 1, CYP2C19 inhib 44.1, Cav32 inh 0.151 and CYP2C9 inh 1.4.
For Cc1ccc(-c2nc3nc4ccccc4nc3n2Cc2ccco2)cc1 the results were CYP2C19 act 1, CYP2C9 act 0.8, CYP2C19 inhib 1.2, Cav32 inh 0.00802 and CYP2C9 inh 24.2.
For Cc1ccc(NC(=O)c2ccc(CNS(=O)(=O)c3cccc(C(F)(F)F)c3)cc2)cc1 the results were CYP2C19 act 1, CYP2C9 act 1, CYP2C19 inhib 1.7 and CYP2C9 inh 2.7.

Compound activity from PubChem.
